This is an account of results in PubChem BioAssay.

Assay [1] concerns Wnt5a (protein binding on small-molecule microarray). Put plainly: Wnt5a binders on small-molecule microarray, primary screen, biophysical, 635/667 nm fluorescence (AID 1142).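 Further: fluorescence read at 667 nm with signal to noise per printed feature.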 The settings on record: 635 nm fluorescence, higher = more signal.
A short description of assay [2]: cell viability in Huh7 cells, primary screen, cytotoxicity control for HCV replication inhibitor project, CellTiter-Glo luminescence, basal, 48 h (AID 1143).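 Further: Huh7 hepatoma cells carrying a hepatitis C replication reporter with no stimulus; test concentration not given here.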 The settings on record: Huh7 HCV replicon, higher = more signal, called active from +8 up or from −8 down. (Cellular ATP, detected with luciferase, serves as a proxy for viable cell number.)
The nature of assay [3]: P. aeruginosa biofilm formation inhibitors, primary screen, PAO1 strain, BacTiter-Glo luminescence, LB-PBS (AID 1144). The settings on record: 12 h, higher = more signal.
Assay [4] is described as follows: CREB reporter modulators without forskolin, primary screen, cell-based, PC12, CRE-LacZ reporter, unstimulated (AID 1145). The note with it: no forskolin, luminescence, 4.5 h, higher = more signal, called active from +8 up or from −8 down.
The nature of assay [5]: CREB reporter modulators under forskolin, primary screen, cell-based, PC12, CRE-LacZ reporter, forskolin-stimulated (AID 1146).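 Further: PC12 cells with 6xCRE LacZ reporter stimulated by forskolin 10 µM; beta-galactosidase reporter signal reflecting CREB driven transcription.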 The note with it: luminescence, 4.5 h, higher = more signal, called active from +8 up or from −8 down.
Assay [6] has as its target Streptavidin (Streptomyces avidinii) (UniProt P22629). Put plainly: streptavidin binders on small-molecule microarray, primary screen, artefact control for SMM compound annotation, biophysical, 635/667 nm fluorescence (AID 1147).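 Further: signal reflects streptavidin binding to arrayed compounds as a control protein.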 The settings on record: streptavidin binding, higher = more signal.
Assay [7] can be described thus: small-molecule binders of probe aInhba, primary screen, biochemical, small-molecule microarray, 635/667 nm fluorescence (AID 1148).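 Further: score merges 667nm spot fluorescence with signal-to-noise for antibody binding to printed compounds.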 The settings on record: higher = more signal.
Assay [8] concerns the target Torsin-1A (Homo sapiens) (UniProt O14656). Put plainly: torsin A binders from cell lysate, primary screen, small-molecule microarray, wild-type, 635/667 nm (AID 1149). The settings on record: COS7 hTOR1A-WT lysate, 635 nm fluorescence, higher = more signal.
Assay [9] has the same target. In words: small-molecule binders of mutant TOR1A in lysate, primary screen, cell lysate, small-molecule microarray, COS7 lysate, 635/667 nm fluorescence (AID 1150).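 Further: score pools 667 nm emission and signal to noise measuring lysate protein binding.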 The note with it: COS7 hTOR1A mutant lysate, 635 nm fluorescence, higher = more signal.
Assay [10] relates to Sonic hedgehog protein (Shh). In words: small-molecule binders of Shh protein, primary screen, biochemical, small-molecule microarray, 635/667 nm fluorescence (AID 1151).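 Further: Shh protein binding to compounds spotted on small-molecule microarray slides; score combines spot fluorescence intensity with signal-to-noise across triplicate slides.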 The note with it: small-molecule microarray binding, 635 nm fluorescence; higher = more signal.

Structures are written as SMILES. Activity calls are given as the source filed them. Unless noted, how the calls were made is not given here.

Torsin-1A (Homo sapiens), sequence (O14656 whole entry, looked up): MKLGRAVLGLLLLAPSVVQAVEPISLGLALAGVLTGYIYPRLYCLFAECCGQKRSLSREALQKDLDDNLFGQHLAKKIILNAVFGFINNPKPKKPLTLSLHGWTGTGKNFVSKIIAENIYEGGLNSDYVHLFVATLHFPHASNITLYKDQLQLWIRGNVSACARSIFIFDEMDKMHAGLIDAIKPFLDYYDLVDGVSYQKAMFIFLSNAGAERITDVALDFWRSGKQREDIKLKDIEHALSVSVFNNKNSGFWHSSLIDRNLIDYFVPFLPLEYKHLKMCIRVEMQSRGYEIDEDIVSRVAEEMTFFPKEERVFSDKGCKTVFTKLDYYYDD
Streptavidin (Streptomyces avidinii), sequence (P22629 whole entry, looked up): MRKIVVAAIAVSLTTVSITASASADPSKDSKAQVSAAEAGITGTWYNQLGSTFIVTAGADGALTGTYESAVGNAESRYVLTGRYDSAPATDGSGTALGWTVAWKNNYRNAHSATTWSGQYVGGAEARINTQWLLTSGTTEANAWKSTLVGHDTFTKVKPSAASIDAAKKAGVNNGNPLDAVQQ

For the compound `O=C1O[C@H](c2ccccc2)[C@H](c2ccccc2)N2[C@H]1[C@@H](C(=O)N1CCCCCCC1)[C@]1(C(=O)Nc3ccc(C#CC4=CCCCC4)cc31)[C@H]2c1ccc(OCCO)cc1`, the composite z-score in assay [1] came to 1.79; in assay [6] it was 3.17; in [7], 2.23; with Torsin-1A (Homo sapiens) [8] it was 1.5; in the assay with Torsin-1A (Homo sapiens) [9] it was 1.88; in assay [10] it was 1.59. Moreover, the z-score in assay [2] is -5.63 (inactive); in [3], -0.761 (inactive); in assay [4], 0.182 (inactive); in [5], -0.617 (inactive).

As to `O=C1O[C@@H](c2ccccc2)[C@@H](c2ccccc2)N2[C@@H](c3ccccc3OCCO)[C@]3(C(=O)Nc4ccc(C#CC5=CCCCC5)cc43)[C@@H](C(=O)N3CCCCCCC3)[C@H]12`, the composite z-score in assay [1] was 2.24; in assay [6] it was 3.51; in assay [7], 2.23; with Torsin-1A (Homo sapiens) [8], 2.81; with Torsin-1A (Homo sapiens) [9], 2.9; in [10] it was 1.22. Besides, the z-score in assay [2] is -4.53 (inactive); in assay [3] it was 0.189 (inactive); in [4], -0.203 (inactive); in assay [5] it was 0.188 (inactive).

Regarding `CC(=O)NCCCC[C@@H]1NC(=O)[C@H]2C[C@@H](C(=O)NCCCCCCNC(=O)CS)[C@@H](c3ccc(O)cc3)N2C1=O`, the composite z-score in [1] was 0.151; in [6] it was -1.22; in assay [7], 0.0074; with Torsin-1A (Homo sapiens) [8], 0.365; in the assay with Torsin-1A (Homo sapiens) [9], 2.14; in assay [10] it was 1.22. The z-score in assay [2] was -0.133 (inactive); in [3], -0.619 (inactive); in assay [4] it was -0.528 (inactive); in [5], 0.14 (inactive).

Take `COC(=O)[C@@]1(Cc2ccccc2)[C@H]2c3cc(C(=O)N(C)C)n(Cc4ccsc4Br)c3C[C@H]2CN1C(=O)c1ccccc1`: the composite z-score in assay [1] is 0.211; in [6], 1.09; in assay [7], 0.0737; with Torsin-1A (Homo sapiens) [8], 0.856; with Torsin-1A (Homo sapiens) [9], 0.508; in assay [10], -1.21. Also, the z-score is -3.35 (inactive) in [2], -0.166 (inactive) in [3], 0.58 (inactive) in [4] and 0.751 (inactive) in assay [5].

For the compound `COCCOC(=O)N1C(=O)[C@@]2(c3cc(C#CC4(O)CCCCCC4)ccc31)[C@H](c1ccccc1OCCO)N1[C@H](c3ccccc3)[C@H](c3ccccc3)OC(=O)[C@H]1[C@@H]2C(=O)N1CCN(c2ncccn2)CC1`, the composite z-score turned out to be 0.839 in assay [1]; 0.356 in [6]; 0.153 in assay [7]; 0.456 with Torsin-1A (Homo sapiens) [8]; 0.699 in the assay with Torsin-1A (Homo sapiens) [9]; 0.678 in assay [10]. Further, the z-score in assay [2] was -1.86 (inactive); in assay [3], -0.354 (inactive); in [4], 0.155 (inactive); in [5], 0.411 (inactive).

`O=C1C2C=CC(C(O)c3cc(C(F)(F)F)cc(C(F)(F)F)c3)N(n3cnnc3)C2C(=O)N1Cc1ccccc1` (stereo not given): the composite z-score in assay [1] is -0.484; in [6] it was 0.0422; in assay [7], -0.0719; in the assay with Torsin-1A (Homo sapiens) [8], -0.808; with Torsin-1A (Homo sapiens) [9], -0.0144; in [10] it was -0.755. In addition, the z-score is -1.34 (inactive) in assay [2], -1.12 (inactive) in [3], 0.089 (inactive) in assay [4] and 0.753 (inactive) in assay [5].

Take `COc1ccc([Si](C)(C)[C@@H]2[C@@H](CC(=O)N3CCC[C@H]3CO)O[C@]3(C(=O)N(c4ccccc4)c4ccccc43)[C@H]2C)cc1`: the composite z-score in [1] came to 0.155; in assay [6], 0.578; in assay [7], 0.0047; in the assay with Torsin-1A (Homo sapiens) [8], 0.491; with Torsin-1A (Homo sapiens) [9], 0.466; in assay [10], 1.53. Besides, the z-score in assay [2] was -4.58 (inactive); in assay [3], 0.439 (inactive); in assay [4], -0.0815 (inactive); in assay [5], 0.334 (inactive).

In the case of `COc1ccc(C#Cc2ccc3c(c2)[C@]2(C(=O)N3)[C@H](C(=O)NC[C@H](O)c3ccccc3)[C@H]3C(=O)O[C@H](c4ccccc4)[C@H](c4ccccc4)N3[C@@H]2c2ccc(O)cc2)cc1`, the composite z-score was 0.288 in assay [1]; 0.539 in assay [6]; -0.128 in assay [7]; 0.179 with Torsin-1A (Homo sapiens) [8]; 0.587 in the assay with Torsin-1A (Homo sapiens) [9]; 1.24 in [10]. In addition, the z-score in assay [2] was -2.62 (inactive); in assay [3] it was -1.1 (inactive); in assay [4], -0.141 (inactive); in assay [5], -0.301 (inactive).

Regarding `COCCOC(=O)N1C(=O)[C@@]2(c3cc(C#Cc4ccc(OC)cc4)ccc31)[C@H](c1ccccc1OCCO)N1[C@H](c3ccccc3)[C@H](c3ccccc3)OC(=O)[C@H]1[C@@H]2C(=O)NC[C@H](O)c1ccccc1`, the composite z-score is 0.609 in [1]; 0.115 in [6]; 0.143 in assay [7]; 0.175 with Torsin-1A (Homo sapiens) [8]; 0.525 in the assay with Torsin-1A (Homo sapiens) [9]; 2.21 in [10]. The z-score in [2] is -3.23 (inactive); in assay [3], -0.436 (inactive); in assay [4] it was -0.602 (inactive); in assay [5] it was -0.0611 (inactive).

On to `CCOC(=O)C1=C[C@@H](C(C)(C)C)N(S(=O)(=O)c2ccc(C)cc2)[C@H]1c1ccc(F)cc1`, for which the composite z-score amounted to 0.219 in assay [1]; 1.1 in assay [6]; 0.255 in assay [7]; 0.159 in the assay with Torsin-1A (Homo sapiens) [8]; 0.575 with Torsin-1A (Homo sapiens) [9]; 0.584 in assay [10]. In addition, the z-score in assay [2] is -3.79 (inactive); in [3], 0.673 (inactive); in assay [4] it was 0.0423 (inactive); in assay [5] it was 0.81 (inactive).
